Data taken from PubChem BioAssay AID2551 (National Center for Advancing Translational Sciences (NCATS), 2010).
Where “and” joins values, the source holds several entries; their conditions need not be identical. Equal entries are not always repeated. In all, about 310,000 compounds went through this assay and about 17,000 (5.5%) were called active. Another 11% or so got no clear call; they are omitted. Calls follow the shape of the dose curve; as a rule, active = well fitted inhibition curve with a large enough effect; inconclusive = small, poorly fitted or top-dose-only effect, or effect the other way; inactive = no such curve, though single readings can be large or run the other way. The entries come from a sample that favours actives as a whole.

target: Nuclear receptor ROR-gamma (Mus musculus) (UniProt P51450); assay: qHTS for inhibitors of ROR gamma transcriptional activity; conditions: Drosophila S2 Gal4-RORgamma UAS-luciferase reporter, 20 h; series mostly up to 53.6 µM; also: nearly all actives have a fitted effect of over 60% in size
Sequence (P51450 whole entry, looked up, the tested form may be a part): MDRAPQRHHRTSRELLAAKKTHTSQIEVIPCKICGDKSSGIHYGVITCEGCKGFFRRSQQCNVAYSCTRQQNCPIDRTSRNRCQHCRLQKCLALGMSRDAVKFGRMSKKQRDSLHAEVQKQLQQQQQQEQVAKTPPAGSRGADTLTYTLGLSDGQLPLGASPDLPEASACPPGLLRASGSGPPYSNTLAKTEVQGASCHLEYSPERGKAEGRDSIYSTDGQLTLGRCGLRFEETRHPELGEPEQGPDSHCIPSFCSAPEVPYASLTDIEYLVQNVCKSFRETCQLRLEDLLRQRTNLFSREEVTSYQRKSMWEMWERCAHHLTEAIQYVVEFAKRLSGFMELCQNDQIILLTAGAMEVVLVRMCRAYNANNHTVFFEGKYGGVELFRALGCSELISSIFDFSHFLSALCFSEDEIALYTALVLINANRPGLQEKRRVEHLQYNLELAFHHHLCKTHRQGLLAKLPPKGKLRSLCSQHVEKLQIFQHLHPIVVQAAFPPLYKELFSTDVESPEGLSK
How it was run: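 A Gal4/UAS one-hybrid system in insect cells: metallothionein-promoter Gal4–ROR gamma fusion plus Photinus luciferase reporter. Copper sulfate 700 uM final, 20 hr ambient incubation, luminescent detection after 10 min with reagent.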
Potency is read from the fitted curve at half-maximal effect.

Potency, inactive:
CSc1ccccc1OCc1cc(C(=O)N(C)CCc2c(C)n[nH]c2C)no1
COc1cc(NS(=O)(=O)c2ccc(NC(C)=O)cc2)cc(OC)c1
Cc1ccnc2nc(C(=O)OCC(=O)N(CC(C)C)CC(C)C)nn12
CC(C)Cn1cnc2c1c(=O)n(CC(=O)NN)c(=O)n2Cc1ccccc1
COc1ccc(CN(C)C(=O)Cc2ccsc2)c(OC)c1OC
O=C(NC1CCN(Cc2ccccc2)CC1)c1cc(Br)c(Br)[nH]1
C=CCNc1nc(N)c([N+](=O)[O-])c(NC2CCCCC2)n1
COc1ccc(CN(C)C(=O)Cc2c[nH]c3ccccc23)c(OC)c1OC
O=C1NC(c2ccccc2)Oc2ccccc21 (configuration not stated)
C#CCN(N(C)c1ncc(C(F)(F)F)cc1Cl)S(=O)(=O)c1ccc2ccccc2c1
Cc1ccc(S(=O)(=O)N2CCC(C)CC2)cc1C(=O)NCc1ccccn1
CC1=C(C(=O)NC2CC(C)(C)Cc3c2cnn3-c2ccc(C)cc2)OCCO1 (configuration not stated)
CN1CCN(C(=O)c2cnn(-c3ccccc3)c2NC(=O)c2ccc([N+](=O)[O-])cc2)CC1
Cc1csc(=NC(=O)c2ccccc2)n1CCO
CC(NC(=O)c1ccco1)c1ccc2c(c1)OCO2 (configuration not stated)
CN(CCO)S(=O)(=O)c1ccc2c(c1)C(=O)c1cc(S(=O)(=O)N(C)CCO)ccc1-2
Cc1cc(Nc2ccccc2)nc(N)n1
Cc1ccc2[nH]c(=O)c(CN(C)S(=O)(=O)c3cccc4nonc34)cc2c1
CN(CC(=O)Nc1ccccc1[N+](=O)[O-])Cc1ccc(Br)cc1
CC(CCc1ccc(O)cc1)NCc1ccc(Cl)cc1Cl (configuration not stated)
CCOc1ccccc1NS(=O)(=O)c1c[nH]c(C(=O)OC)c1
COc1ccc(S(=O)(=O)N2CCOC2CNC(=O)C(=O)NCc2ccncc2)cc1OC (configuration not stated)
CCOC(=O)Cn1c(SC)nc2sc3c(c2c1=O)CC(C)(C)OC3
COC(=O)c1ccc2c(C(C)(C)O)c(C(C)(C)O)[nH]c2c1
O=C(NCc1ccncc1)NC12CC3CC(CC(C3)C1)C2
CCCCCOC(=O)NCCOC(=O)Nc1ccc(C(=O)OCC)cc1
COC(c1ccccc1)(c1ccccc1)C(Oc1nc(C)cc(C)n1)C(=O)O (configuration not stated)
COc1ccc(N(CC(=O)NCC2CCCO2)C(=O)CCC(=O)Nc2nccs2)c(OC)c1 (configuration not stated)
N#C/C(C(=O)N1CCOCC1)=C1/SC(Cc2ccc(F)cc2)C(=O)N1c1ccccc1 (configuration not stated)
CCOC(=O)c1sc(NC(=O)c2sc(C)nc2C)nc1C
COc1ccc2oc(=O)cc(-c3cc4ccccc4o3)c2c1
CCCc1cc(C(=O)N2CCCC(CO)(CCCc3ccccc3)C2)n(C)n1 (configuration not stated)
Cc1ccc(C(=O)Oc2ccc(C(=S)N3CCOCC3)cc2)cc1
CC(C)[C@H](NC(=O)OCc1ccccc1)C(=O)OCc1ccccc1
Cc1cccc(OCC(O)Cn2c(N3CCCCC3)nc3c2c(=O)[nH]c(=O)n3C)c1 (configuration not stated)
CC(=O)Nc1ccc(/C=N/Nc2ccc(C(=O)c3c(C)cc4ccccn34)cc2[N+](=O)[O-])cc1
COc1ccc(OC)c(CCNC(=O)CCn2ccc3cc(S(=O)(=O)N4CCCC4)ccc32)c1
O=S(=O)(c1cccc(Cn2nnc(-c3ccc(F)cc3)n2)c1)N1CCOCC1
COc1ccc(CCNC(=O)CN2C(=O)CCSc3ccccc32)c(OC)c1
O=C(Nc1ccccc1)/C(=C/c1ccc([N+](=O)[O-])cc1)NC(=O)c1ccccc1
N#C/C=C/N1CCN(Cc2ccc3c(c2)OCO3)CC1
C/C(=N\O)C1(C)N(O)C(C)(C)C(c2ccc(Br)cc2)=[N+]1[O-] (configuration not stated)
CCc1ccc(N2CC(C(=O)Nc3ccc(S(=O)(=O)Nc4nccs4)cc3)CC2=O)cc1 (configuration not stated)
Clc1ccccc1-c1cc(NCCN2CCOCC2)ncn1
CCCCN(C)CCCNC(=O)c1cc(-c2cccs2)nc2ccccc12
CCOC(=O)N1CCN(C(=O)COCc2cc(-c3ccc4c(c3)OCO4)on2)CC1
CSc1ncc(Cl)c(C(=O)Nc2cc(C)ccc2C)n1
Cc1ccc(C(=O)NCCN2CCOCC2)cc1C
CCc1ccc(NC(=O)Cn2nnc(C(=O)NCc3ccc4c(c3)OCO4)c2N)cc1
Cc1c(NC(=O)/C=C/C(=O)O)cccc1[N+](=O)[O-]
Cc1ccc(CN2CCNC(=O)C2CC(=O)NCc2csc(C(C)C)n2)cc1 (configuration not stated)
Cc1cc(C(=O)COC(=O)C2CC2)c(C)n1-c1ccc(F)cc1
Cc1c(C(=O)NC2CCCCC2)oc2ccccc12
Cc1cc(=O)cc(C)n1-c1ccc(Cl)c(Cl)c1
CCc1ccccc1NC(=O)CSc1nnc(-c2ccncc2)o1
Cc1ccc(NC(=O)Cn2nc(C)c3ccccc3c2=O)c(C)c1
Cc1onc(-c2ccccc2)c1C(=O)Nc1ccccc1C#N
Cc1nc(S(=O)(=O)c2ccc(Br)cc2)nc2c1CCC2
O=C(Nc1ccccc1F)c1ccccc1-c1ccccc1
Cc1cc(C)nc(Nc2ncn[nH]2)n1
O=C(CN1C(=O)S/C(=C\c2ccccc2F)C1=O)NCCCn1ccnc1
O=C(O)CCCc1ccccc1
COC(=O)c1cc(C(=O)NC(C)C2CC3CCC2C3)cc([N+](=O)[O-])c1 (configuration not stated)
Cc1nc2sc(C(c3ccco3)N3CCOCC3)c(O)n2n1 (configuration not stated)
Fc1ccc(/C=N/Nc2nc(-c3cccnc3)nc3ccccc23)cc1
O=C(NCc1ccc(Cl)cc1)NCc1ccc(Cl)cc1
COc1ccccc1N(CC(=O)Nc1ccccc1C(=O)N1CCCC1)S(C)(=O)=O
O=C1Nc2ccccc2/C1=C/c1ccnc2ccccc12
O=C(NNS(=O)(=O)Cc1ccccc1)c1ccc([N+](=O)[O-])cc1
COc1cccc(CNC(=O)Cn2c(=O)oc3cc(S(=O)(=O)N4CCCCC4)ccc32)c1
O=C(CSCc1c(Cl)cccc1Cl)NN1C(=O)c2ccccc2C1=O
Cc1ccc(/C([O-])=C(/C(=S)NCc2ccco2)[n+]2ccccc2)cc1[N+](=O)[O-]
COc1ccc(S(=O)(=O)NCCc2cc3ccc(C)c(C)c3[nH]c2=O)cc1
COC(=O)c1ccccc1NC(=O)CSc1n[nH]c(-c2ccncc2)n1
COc1ccc(C(=O)NC2CCN(C(=S)NCCc3ccccc3)CC2)cc1
Cc1ccc(Cl)cc1NC(=O)c1ccccn1
COc1ccc(N(CC(=O)Nc2cc(OC)ccc2OC)S(=O)(=O)c2c(C)noc2C)cc1
CCC(=O)N1c2ccc(S(=O)(=O)NCc3ccco3)cc2CC1C (configuration not stated)
O=C(O)/C=C\C(=O)Nc1ccc(OCc2ccccc2)cc1
O=C1CCN(C(=S)NCCc2ccccc2)CC1
CN1/C(=C\C(=O)c2cccnc2Cl)C(C)(C)c2ccccc21
Cc1ccnc(NS(=O)(=O)c2ccc(NC(=O)c3ccc(S(=O)(=O)N4CCOCC4)cc3)cc2)n1
C=CCOc1ccccc1/C=N/NC(=O)Cc1ccccc1
O=C(NCc1nnc(SCC(=O)N2CCCCCC2)o1)c1ccc(F)cc1
COc1ccccc1CNS(=O)(=O)c1ccc2c(c1)NC(=O)CS2
COc1ccccc1-n1c(CNC(=O)c2ccccc2)nnc1SCC(=O)Nc1nnc(C)s1
Cc1c(C)c2ccc(OCC(=O)N3CCC(C(=O)O)CC3)c(C)c2oc1=O
CN(C)CCN(C(=O)C1CCCCC1)c1nc2cc3c(cc2s1)OCO3
O=C(Cc1ccc(Cl)c(Cl)c1)Nc1ccc(SC(F)F)cc1
Cn1c(Cc2cccs2)nnc1SCC(=O)Nc1ccccc1
C=CCn1cnc2scc(-c3ccccc3)c2c1=O
COC(=O)Nc1ccc(S(=O)(=O)Nc2cc(OC)nc(OC)n2)cc1

Potency, active:
Cc1cc(C(=O)N/N=C/c2cc([N+](=O)[O-])cc(C)c2O)n[nH]1 10 µM
COc1ccc(C(=O)CC(=O)c2ccc(C)cc2)c(O)c1 10 µM
O=c1cc(-c2ccc(O)c(O)c2)oc2cccc(O)c12 14.1 µM
Cc1cc(C)nc(-n2nc(C)cc2NC(=O)c2ccc(F)cc2F)n1 0.178 µM
Cc1cc(C)cc(NC(=S)NCc2ccc(F)cc2)c1 2.51 µM
O=C(Nn1cc(C(=O)N2CCN(c3ccccc3F)CC2)c2ccccc2c1=O)c1cnccn1 14.1 µM
Oc1ccc(N=Nc2nccs2)c(O)c1 7.08 µM
O=C1CSC(=S)N1c1ccc(O)cc1 12.6 µM
CCCOc1ccc(C(=O)C(CCC(CNCC)C(=O)c2ccc(OCCC)cc2)CNCC)cc1 (configuration not stated) 15.8 µM
CC1=NN(/C(=N\c2nnc(C)s2)Nc2ccccc2)[C@H](c2ccc(C)cc2)S1 8.91 µM
CCCCc1ccc(NC(=S)N2CCCC(CO)C2)cc1 (configuration not stated) 15.8 µM
O=C(CCCO)N/N=C/c1cc(Br)ccc1O 3.98 µM
C/C(=N\NC(=O)c1ccoc1C)c1ccccc1O 0.158 µM
O=C(CC(O)(C(F)(F)F)C(F)(F)F)Nc1ccc(Cl)c(Cl)c1 5.01 µM
C=CCNC(=S)NNc1ncnc2sc3c(c12)CC(C)(C)OC3 1.26 µM
CCC(C)NC(=O)c1c(N)n(/N=C/c2cccs2)c2nc3ccccc3nc12 (configuration not stated) 10 µM
Cc1ccc(C)c(NC(=S)NNC(=O)c2csc(C)c2)c1 3.55 µM
Cc1ccc(CN(Cc2cccnc2)C(=S)Nc2cc(Cl)ccc2C)cc1 3.16 µM
COc1cc(NS(=O)(=O)c2ccc3ccccc3c2)c2ncccc2c1 1.12 µM and 178 nM
OCCCN1c2ccccc2Nc2nnc(-c3ccccc3)cc21 10 µM
